Calls of active or inactive are those of the source. Rule for the calls: active = hit-call score of the fitted dose curve at least 0.9, where 1 is the maximum; inactive = score below 0.9.
How the values were obtained:
[1] = APR_HepG2_CellLoss_1hr: Apredica 1-hour HepG2 Assay for Cell Loss (AID 2282668); conditions: high-content imaging;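 note: curves fitted both ways against DMSO so gain or loss of cells counts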
Outline: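 Cell number comes from high-content imaging of Hoechst-labelled nuclei in fixed HepG2 cells. Cells were exposed for 1 h to ten concentrations from 0.39 to 200 uM in 0.5% DMSO. Gain or loss was fitted against DMSO controls.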

[2] = APR_HepG2_MicrotubuleCSK_1hr: Apredica 1-hour HepG2 Assay for Microtubule CSK Stabilty (AID 2282669); conditions: HepG2 microtubule cytoskeleton imaging, actives raise or lower the signal
Outline: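 Alpha-tubulin immunofluorescence, imaged by automated high-content microscopy with Hoechst nuclear segmentation, measured cytoskeletal change after 1 h dosing of HepG2 at 0.39–200 uM in 0.5% DMSO. Activity fitted in both directions relative to DMSO.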

[3] = APR_HepG2_NuclearSize_1hr: Apredica 1-hour HepG2 Assay for Nuclear Size (AID 2282670); conditions: high-content imaging, actives raise or lower the signal
Outline: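 Nuclear size measured by high-content imaging of Hoechst 33342 nuclear stain after formaldehyde fixation; human HepG2 line exposed 1 hr to compounds at 0.39–200 uM in 0.5% DMSO, with bidirectional curve fitting relative to DMSO.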

[4] = APR_HepG2_P-H2AX_1hr: Apredica 1-hour HepG2 Assay for H2AX Phosphorylation (AID 2282673); conditions: high-content imaging, actives raise or lower the signal
Outline: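 Phospho-H2A.x immunofluorescence (1:200, FITC secondary) plus Hoechst nuclear stain, quantified by high-content imaging in HepG2 after 1 hr compound exposure. Ten concentrations, 0.39 to 200 uM, in duplicate with 0.5% DMSO; fit both directions against DMSO.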

[5] = APR_HepG2_MitoMass_1hr: Apredica 1-hour HepG2 Assay for Mitochondrial Mass (AID 2282674); conditions: high-content imaging, actives raise or lower the signal
Outline: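 Mitochondrial mass is taken from MitoTracker Red CMXRos (250 nM, 30 min, pre-fixation) fluorescence imaged at 20x in HepG2 cells. Exposure lasted 1 hr across ten concentrations, 0.39 to 200 uM, 0.5% DMSO; DMSO baseline, bidirectional fitting.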

[6] = APR_HepG2_CellCycleArrest_24hr: Apredica 24-hour HepG2 Assay for Cell Cycle Arrest (AID 2282905); conditions: imaging, actives raise or lower the signal;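 note: cell cycle arrest scored as ratio of 2N to 4N nuclear DNA content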
Outline: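 Step one: dose HepG2 with test compounds, 0.39–200 uM, 0.5% DMSO, 24 hr. Step two: fix, permeabilize, stain nuclei with Hoechst 33342. Step three: image six fields per well at 20x, quantify DNA content, fit bidirectionally relative to DMSO.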

[7] = APR_HepG2_CellCycleArrest_1hr: Apredica 1-hour HepG2 Assay for Cell Cycle Arrest (AID 2282666); conditions: high-content imaging, actives raise or lower the signal
Outline: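 Cell cycle arrest scored from nuclear DNA content (Hoechst 33342) using high-content imaging of fixed HepG2 cells after 1 h treatment across 0.39–200 uM, in duplicate. Gain or loss fitted relative to 0.5% DMSO.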

[8] = APR_HepG2_MitoMembPot_1hr: Apredica 1-hour HepG2 Assay for Mitochondrial Membrane Potential (AID 2282675); conditions: imaging, actives raise or lower the signal
Outline: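 Mitochondrial membrane potential read as MitoTracker Red CMXRos intensity by automated imaging of fixed HepG2 cells. Dye at 250 nM for 30 min pre-fixation; compounds 0.39 to 200 uM for 1 hour, duplicate wells, 0.5% DMSO.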

[9] = APR_HepG2_MitoticArrest_1hr: Apredica 1-hour HepG2 Assay for Mitotic Arrest (AID 2282672); conditions: high-content imaging, actives raise or lower the signal
Outline: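 Ten-point concentration series (0.39 to 200 uM, duplicates, 0.5% v/v DMSO) applied to human HepG2 liver cells for 1 hr. High-content imaging of phospho-histone H3 and Hoechst-stained nuclei after fixation and permeabilization; DMSO-normalised bidirectional fit.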

[10] = APR_HepG2_p53Act_1hr: Apredica 1-hour HepG2 Assay for p53 Activation (AID 2282671); conditions: high-content imaging, actives raise or lower the signal
Outline: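 After 1 h exposure (0.39–200 uM, 0.5% DMSO final, duplicates), fixed HepG2 cells were labelled with anti-p53 antibody plus Hoechst nuclear stain. Fluorescence quantified by automated 20x imaging; changes fitted in both directions against DMSO.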

Measured: AC50

CNC(=O)Oc1cccc2c1OC(C)(C)O2
inactive: [1] | [2] | [3] | [4] | [5]
active: [6] 127 µM

Cc1ccn2nc(S(=O)(=O)Nc3c(F)cccc3F)nc2n1
not listed: [3] | [9] | [10]
inactive: all other assays above

CC(=NC#N)N(C)Cc1ccc(Cl)nc1
inactive: [1] | [2] | [3] | [9] | [5] | [6]

CNC(=O)ON=C(C)SC
inactive: [7] | [2] | [5] | [6]

CCOP(=S)(OCC)Oc1ccc2c(C)c(Cl)c(=O)oc2c1
not listed: [1] | [3] | [10]
inactive: all other assays above

CC1=NNC(=O)N(/N=C/c2cccnc2)C1
inactive: [7] | [10] | [4] | [5] | [8] | [6]

CC(COc1ccc(Oc2ccccc2)cc1)Oc1ccccn1 (configuration not stated)
inactive: [7] | [3] | [10] | [9] | [5]
active: [6] 77 µM

Cc1nn(-c2cc(NS(C)(=O)=O)c(Cl)cc2Cl)c(=O)n1C(F)F
inactive: [1] | [2] | [4] | [5] | [8] | [6]

C[N+]1(C)CCCCC1
inactive: [3] | [5] | [8] | [6]

CCOC(=O)COc1cc(-c2nn(C)c(OC(F)F)c2Cl)c(F)cc1Cl
inactive: [2] | [3] | [9] | [5] | [6]

CN(C)C(=O)Nc1cccc(C(F)(F)F)c1
inactive: [10] | [9] | [4] | [5] | [6]

CCOP(=O)(NC(C)C)Oc1ccc(SC)c(C)c1 (configuration not stated)
inactive: [1] | [2] | [5] | [6]

S=C1NCCN1
inactive: [9] | [4] | [5] | [8] | [6]

CCOP(=S)(OCC)OC(Cl)C(Cl)(Cl)Cl (configuration not stated)
inactive: [10] | [4] | [5] | [8] | [6]

C=C(C)[C@H]1Cc2c(ccc3c2O[C@@H]2COc4cc(OC)c(OC)cc4[C@@H]2C3=O)O1
active: [6] 0.0391 µM
inactive: [1] | [3] | [5]

CCC(CC)Nc1c([N+](=O)[O-])cc(C)c(C)c1[N+](=O)[O-]
inactive: [1] | [3] | [4] | [5] | [6]

CSC1=N[C@@](C)(c2ccccc2)C(=O)N1Nc1ccccc1
inactive: [1] | [2] | [10] | [5] | [6]

CCOC(=O)CC(SP(=O)(OC)OC)C(=O)OCC (configuration not stated)
inactive: [2] | [9] | [5] | [8] | [6]

COP(=O)(OC)SCn1c(=O)oc2cc(Cl)cnc21
inactive: [3] | [10] | [5] | [8] | [6]

CCOP(=O)(SC(C)CC)N1CCSC1=O (configuration not stated)
inactive: [1] | [5] | [8] | [6]

Nc1c(Cl)cc([N+](=O)[O-])cc1Cl
inactive: [1] | [9] | [4] | [5] | [8] | [6]

CCCSP(=O)(OCC)SCCC
inactive: [1] | [3] | [5] | [6]

CCNc1nc(Cl)nc(NC(C)(C)C#N)n1
inactive: [3] | [5] | [8] | [6]

CCC(=NOC/C=C/Cl)C1=C(O)CC(C2CCOCC2)CC1=O (configuration not stated)
inactive: [3] | [9] | [4] | [5] | [6]

CC(C)N(C(=O)SCC(Cl)=C(Cl)Cl)C(C)C
inactive: [2] | [10] | [4] | [5] | [6]

CCCOCC(=Nc1ccc(Cl)cc1C(F)(F)F)n1ccnc1
not listed: [2] | [7]
inactive: all other assays above

CSc1nnc(C(C)(C)C)c(=O)n1N
inactive: [10] | [9] | [4] | [5] | [6]

CC(Oc1cccc(Cl)c1)C(=O)O (configuration not stated)
inactive: [3] | [10] | [5] | [8] | [6]

CN(C)NC(=O)CCC(=O)O
inactive: [3] | [5] | [6]

CCCCN(CC)c1c([N+](=O)[O-])cc(C(F)(F)F)cc1[N+](=O)[O-]
inactive: [1] | [2] | [9] | [5]
active: [6] 99.3 µM

O=C(O)c1cc(Oc2ccc(C(F)(F)F)cc2Cl)ccc1[N+](=O)[O-]
inactive: [1] | [9] | [5] | [6]

CCCSP(=O)(OCC)Oc1ccc(Br)cc1Cl (configuration not stated)
inactive: [2] | [10] | [9] | [5] | [8] | [6]

O=[N+]([O-])c1cc(C(F)(F)F)c(Cl)c([N+](=O)[O-])c1Nc1ncc(C(F)(F)F)cc1Cl
active: [5] 103 µM | [6] 1.37 µM
inactive: [9]

From PubChem BioAssay (EPA / NIEHS)
